# From PubChem BioAssay AID2797 (The Scripps Research Institute Molecular Screening Center, 2010)
# “And” between values parts separate entries of the source, which are not always exact repeats. Equal values may be shown once. The campaign covered roughly 320,000 compounds. About 820 (0.26%) were called active. This is one part of a sample in which actives are shown more often than they occur. Values without a mark were called inactive.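 How the source made its calls: active means activation above the mean activation of all tested compounds plus 3 SD, per screening run (cut at about 20% in these data); inactive means the rest.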
# Molecular target: Vasopressin V1a receptor (Homo sapiens) (UniProt P37288)
# Sequence (P37288 whole entry, looked up): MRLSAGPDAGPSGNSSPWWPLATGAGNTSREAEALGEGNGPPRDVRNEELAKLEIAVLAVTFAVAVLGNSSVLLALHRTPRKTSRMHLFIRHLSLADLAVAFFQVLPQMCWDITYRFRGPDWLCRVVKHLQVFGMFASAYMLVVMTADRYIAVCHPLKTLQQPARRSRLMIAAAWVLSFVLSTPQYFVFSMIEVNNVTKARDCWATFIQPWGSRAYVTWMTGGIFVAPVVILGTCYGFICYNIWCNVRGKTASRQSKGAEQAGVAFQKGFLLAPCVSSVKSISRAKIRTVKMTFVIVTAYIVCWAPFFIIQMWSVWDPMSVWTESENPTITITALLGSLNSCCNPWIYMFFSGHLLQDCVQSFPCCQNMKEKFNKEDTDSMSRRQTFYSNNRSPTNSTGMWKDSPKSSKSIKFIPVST
# Experiment: agonists of human V1a receptor, primary screen, counter-screen for OXTR agonist project, fluorescence, CHO-V1R cells (AID 2797);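 further: signal is peak over basal fluorescence ratio across a 100 second FLIPR read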
# Details: Fluo-8 calcium fluorescence, agonist mode, at 3 µM, stronger effect = higher value, 0% DMSO, 100% 3 nM vasopressin
row,Structure (SMILES),activation
1,COc1ccc(C2CC(c3cccs3)Nc3nnnn32)cc1 (centres undefined),1.36%
2,CCCCCCn1cc(C(=O)O)c(=O)c2cc(F)c(N3CCCCC3)cc21,1%
3,Cc1c(Br)cc(C(=O)N2CCCCCC2)c(C)c1C,-1.61%
4,O=C(Nc1ccc2c(c1)OCCO2)c1cnccn1,-0.23%
5,CN(C(=O)CN(CCO)CC(=O)N(C)C(C)(C)Cc1ccccc1)C(C)(C)Cc1ccccc1,53.5% (active)
6,NC(=O)c1cc(-c2cccnc2)nc2ccc(Br)cc12,-0.49%
7,Cc1cc(C)c(/C=C2\C(=O)Nc3ccccc32)[nH]1,23.6% (active)
8,Cc1cc(OCc2ccc(C(=O)Nc3ccc(C(=O)O)cc3)o2)ccc1Cl,2.11%
9,CC1CCN(CCC(=O)Nc2ccccc2)CC1,0.38%
10,O=C(CN1CCCCCC1)Nc1ccc(S(=O)(=O)N2CCCCC2)cc1,0.94%
11,CCOc1ccc(C(=O)Nc2ccc(S(=O)(=O)NCC3CCCO3)cc2)cc1OCC (centres undefined),1.35%
12,O=C(C[n+]1ccc2c(c1)nnn2-c1ccccc1)c1ccc(Cl)cc1,-1.54%
13,Cc1ccccc1NC(=S)NC(=O)Cc1ccc(Cl)cc1,26.2% (active)
14,CCOC(=O)N1CCN(C(=O)CSc2nc(=O)n3cccc(C)c3n2)CC1,-0.26%
15,CN(C)c1ccc(C=C2C(=O)OC3(CCCC3)OC2=O)cc1,2.02%
16,COC(=O)Cc1ccc(NC(=S)NCc2ccc(Cl)cc2)cc1,10%
17,CCOP1(=O)C=C(C(C)(C)C)OC1c1ccc(F)cc1 (centres undefined),0.37%
18,Cc1cc(C(=O)CC#N)c(C)n1-c1c(C)n(C)n(-c2ccccc2)c1=O,1.66%
19,O=C(NCc1cccnc1)c1cc(S(=O)(=O)N2CCOCC2)c(Cl)cc1Cl,1.17%
20,Cc1ccc(CN2CCN(c3ccccc3Cl)CC2)o1,-0.73%
21,S=c1nccc(-c2cc(Cl)sc2Cl)[nH]1,0.23%
22,Cn1nccc1NC(=O)CC(CC(=O)O)c1ccccc1 (centres undefined),-0.62%
23,COc1ccc(OCCNC(=O)c2cc(C3CC3)nc3c2cnn3C(C)C)cc1,-0.36%
24,CCCCC(=O)NNC(=S)NC(=O)C(c1ccccc1)c1ccccc1,73.7% (active)

row,Structure (SMILES),activation
1,CN(c1ccccc1)c1ccc(/C=c2\s/c(=C(/C#N)C(=O)C(C)(C)C)n(Cc3ccco3)c2=O)cc1,28% (active)
2,COc1ccc(C(=O)NC(=S)NNC(=O)CCc2ccccc2)cc1,37.5% (active)
3,Cc1onc(-c2ccccc2)c1C(=O)NNC(=S)NC(=O)c1ccc(F)cc1,21.1% (active)
4,CC(C)(C)c1ccc(/C=C/C(=O)Nc2ncccn2)cc1,-0.18%
5,CCNC(=O)COc1cc(C)c(Br)c(C)c1,2%
6,CCN(CC)C(CNC(=O)CSc1nnnn1-c1cccc(F)c1)c1ccco1 (centres undefined),-0.26%
7,O=C(OCCN=C1NS(=O)(=O)c2ccccc21)c1cccc([N+](=O)[O-])c1,3.94%
8,COc1ccc(F)cc1S(=O)(=O)N1CCCCC1,0.03%
9,C[C@H](NC(=O)c1nc[nH]c1C(=O)NCC(=O)OC(C)(C)C)c1ccccc1,-0.3%
10,Cc1onc(-c2ccccc2)c1C(=O)Nc1ccccc1C#N,-1.51%
11,Cc1cc(C)nc(NS(=O)(=O)c2ccc(N3C(=O)C4CCCCC4C3=O)cc2)n1 (centres undefined),1.65%
12,CCOc1ccc(Cn2nnc(C(=O)Nc3ccc(OC)cc3OC)c2N)cc1,12.4%
13,CCCN(CCC)CCCNC(=O)CNC(=O)c1nn(-c2ccc(OC)cc2)c(=O)c2ccccc12,2.99%
14,COc1ccc(S(=O)(=O)NCC(c2ccc(C)cc2)N2CCN(C)CC2)cc1OC (centres undefined),0.61%
15,CC1CCc2[nH]c3ccc(C(=O)N(C)CC(=O)Nc4cccc(F)c4)cc3c2C1 (centres undefined),0.41%
16,O=C(CN1CCN(c2cccc(Cl)c2)CC1)Nc1ccc(S(=O)(=O)N2CCOCC2)cc1,26.1% (active)
17,O=C(/C=C/c1ccc2c(c1)OCCO2)c1ccc(O)cc1,1.07%
18,O=C(Cc1ccc(Cl)cc1)NC(=S)Nc1ccccc1O,47.5% (active)
19,CCOC(=O)CC1C(=O)NCCN1c1nc2c(C)cccn2c(=O)c1/C=C1\SC(=S)N(C(C)CC)C1=O (centres undefined),34% (active)
20,CC1(C)SC2C(NC(=O)COc3ccccc3)C(=O)N2C1C(=O)O (centres undefined),0.91% and -0.17%
21,Cn1c2ccccc2c(=O)c2c(O)cccc21,0.32%
22,CCOC(=O)N/N=C1\CC(C)S(=O)(=O)c2ccc(Cl)cc21 (centres undefined),-1.51%
23,CCC(Oc1ccccc1C)C(=O)Nc1ccc(S(=O)(=O)Nc2cc(C)on2)cc1 (centres undefined),-0.02%
24,Cc1ccc(S(=O)(=O)NCCC(=O)NNC(=O)C2COc3ccccc3O2)cc1 (centres undefined),-0.1%

row,Structure (SMILES),activation
1,CN(C)/C=C1/Nc2ccccc2C1=O,1.1%
2,CCc1c(O)cc2n(c1=O)-c1ccccc1C2(C)C,1.27%
3,CCN(CC)c1ccc2cc(C(N)=O)/c(=N\NC(=O)c3ccncc3)oc2c1,27.3% (active)
4,CCNC(=O)CC1C(=O)N(c2ccc(OC)cc2)C(=S)N1CCc1ccncc1 (centres undefined),-0.58%
5,O=C(CN1C(=O)CCC1=O)Nc1ccc(S(=O)(=O)N2CCOCC2)cc1,0.29%
6,NS(=O)(=O)c1ccc(NC(=O)COC(=O)C2(c3ccc(F)cc3)CCCC2)cc1,10.2%
7,O=C(c1ccc(Br)o1)N(c1ccccn1)C1CCCCC1,-0.71%
8,CC(Oc1ccc2ccccc2c1)C(=O)NNC(=S)NC(=O)c1ccco1 (centres undefined),23% (active)
9,CN(C(=O)COC(=O)c1ccc(Br)o1)c1c(N)n(Cc2ccccc2)c(=O)[nH]c1=O,-0.45%
10,CCCc1ccc(OCC(=O)NNC(=S)NC(=O)c2ccco2)cc1,19.5%
11,COc1ccc(C(=O)C2CCCN(Cc3cccn3-c3ccccn3)C2)c(C)c1 (centres undefined),8%
12,O=C1C=CN2CCCC2CC1 (centres undefined),0.74%
13,CCCC(C)C(=O)Nc1ccc(NC(C)=O)cc1 (centres undefined),1.31%
14,Cc1nc(C(=O)Nc2ccc(Cl)cc2)sc1C1(C)CC(c2ccccc2)=NO1 (centres undefined),1.86%
15,Cc1onc(-c2ccccc2)c1C(=O)N=C(N)c1ccc(Cl)cc1,0.22%
16,Cc1ccc(S(=O)(=O)NC2CCCCCC2)cc1C(N)=O,3.64%
17,COc1ccc(S(=O)(=O)N2CCOCC2)c(C)c1C,0.14%
18,COc1cc(/C=C2/SC(=S)N(Cc3ccccc3)C2=O)cc(OC)c1O,15.3%
19,O=C(c1ccccc1)c1ccc(OCC(O)CN2CCCC2)cc1 (centres undefined),22.4% (active)
20,O=C(CC1SC(=Nc2ccccc2F)N(CCN2CCOCC2)C1=O)Nc1ccc(F)cc1F (centres undefined),-0.11%
21,Cc1ccc(OCCNC(=O)CNC(=O)c2ccc(C)c(C)c2)cc1,-0.83%
22,CC1CCCC(NC(=O)c2cc(S(=O)(=O)N3CCCCC3)ccc2Cl)C1C (centres undefined),-0.2%
23,O=C(c1ccc(Cl)cc1)c1ccc(OCC(O)CN2CCCCC2)cc1 (centres undefined),4.01%
24,COC(=O)c1sc(-c2ccc(C(C)(C)C)cc2)cc1NC(=O)/C=C/C(=O)O,28.5% (active)

row,Structure (SMILES),activation
1,Cc1nn(C)cc1N1C(=O)c2cccc3c(N)ccc(c23)C1=O,66.8% (active)
2,COc1ccc(OC)c(NC(=O)COC(=O)Cc2ccsc2)c1,-0.12%
3,O=C(N/N=C/c1cc([N+](=O)[O-])ccc1O)/C(=C\c1cccs1)NC(=O)c1ccccc1,0.52%
4,CC(C)(C)NC(=O)C(=O)NCc1ccncc1,0%
5,Cc1cccc(CN2CCC(CNC(=O)Nc3ccc(F)c(Cl)c3)CC2)c1,26.4% (active)
6,COc1ccccc1C1=CC(=O)CCC1,-0.32%
7,c1ccc2c(c1)OCC(CNc1ncnc3nc[nH]c13)O2 (centres undefined),102% (active)
8,CCOC(=O)C1=C(CC)Nc2ccccc2N=C1NC(=O)c1cccc(S(=O)(=O)N2CCCC2)c1,-0.11%
9,Cc1cccc(NC(=O)CN2CCCN(S(=O)(=O)c3ccc(Br)s3)CC2)c1,1.99%
10,O=C(NNC(=O)c1ccccc1[N+](=O)[O-])Nc1ccccc1C(F)(F)F,0.06%
11,COc1cc(OC)c(N2CC(C(=O)Nc3cc(Cl)ccc3N3CCOCC3)CC2=O)cc1Cl (centres undefined),2.59%
12,O=C(N1CCCC1)C12CC3CC(C1)CC(C(=O)N1CCCC1)(C3)C2,-0.17%
13,Cc1cc(N2C(=O)C(O)=C(C(=O)c3ccc(C)o3)C2c2ccc(OCc3ccccc3)cc2)no1 (centres undefined),0.41%
14,Fc1ccc(NC(=S)N2CCc3[nH]c4ccccc4c3C2)cc1,4.06%
15,CC1(C)OC(=O)C(=CSc2ccc(C(C)(C)C)cc2)C(=O)O1,1%
16,COc1cccc2cc(C(N)=O)/c(=N\NC(=O)c3ccccc3)oc12,1.9%
17,CC1(C)S[C@@H]2[C@H](N=CN3CCCCCC3)C(=O)N2[C@H]1C(=O)O,21.6% (active)
18,O=C1CCCN2N=C(SCC(=O)Nc3ccc(Br)cc3)SC2=N1,8.83%
19,COc1ccc(C(=O)NNC(=S)NC(=O)c2ccccc2)cc1,60% (active)
20,O=C(/C=C/c1ccc(OCc2c(F)cccc2Cl)cc1)N1CCOCC1,2.69%
21,CCN1CCN(C(=O)CN(C)S(=O)(=O)c2ccc3ccccc3c2)CC1,0.47%
22,CC(c1ccco1)N(C(=O)Nc1ccccc1)C1CCCCC1 (centres undefined),-0.6%
